# Screening data: PubChem BioAssay, National Center for Advancing Translational Sciences (NCATS)
# This is a sample that favours compounds with a hit; in the whole collection about 4.6% have one here.
# D1 antag – blocks dopamine activation of the human D1 receptor | P21728 | HEK293 TREx D1 cells, calcium flux, dopamine EC80; active compounds read low | activity change, negative = inhibition, % at 10 µM | 3.2% of 360,000 active | AID 504652; in the data active = activity change below about -30%; also: % is scaled to controls: 0 for no effect and ±100 for the full control effect
#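 Tetracycline-induced HEK293 Trex D1 cells, force-coupled to calcium, dye-loaded; compounds added and read 180 s, then EC80 dopamine added and calcium flux tracked kinetically another 180 s.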
# D1 potentiator – enhances dopamine response at the human D1 receptor; P21728; HEK293 TREx D1 cells, calcium flux, dopamine EC20 potentiation; potentiation, % at 10 µM; 0.036% of 360,000 active; AID 504651; in the data active = potentiation above about 30%; also: 0% is about no effect
# D1 ag – agonists of human D1 dopamine receptor. AID 504660. 1% of 360,000 active. activation, % at 2 µM. HEK293 T-REx D1 cells, calcium flux, agonist mode. P21728; also: 0% is about no effect
#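 Inducible HEK293 T-REx D1 cells, force-coupled to calcium signalling, were plated at 4000 cells/well with tetracycline and held overnight at 30 C. After no-wash calcium dye loading, compound-evoked calcium rise over 180 s flagged agonists.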
# TRHR PAM – TRH receptor (human) allosteric enhancement; enhancement, % at 2 µM; 0.66% of 360,000 active; TRHR cells, fluo-8 calcium fluorescence, EC20 TRH enhancement; P34981; in the data active = enhancement above about 30%; also: 0% is about no effect
# Target sequence (P34981 whole entry, looked up): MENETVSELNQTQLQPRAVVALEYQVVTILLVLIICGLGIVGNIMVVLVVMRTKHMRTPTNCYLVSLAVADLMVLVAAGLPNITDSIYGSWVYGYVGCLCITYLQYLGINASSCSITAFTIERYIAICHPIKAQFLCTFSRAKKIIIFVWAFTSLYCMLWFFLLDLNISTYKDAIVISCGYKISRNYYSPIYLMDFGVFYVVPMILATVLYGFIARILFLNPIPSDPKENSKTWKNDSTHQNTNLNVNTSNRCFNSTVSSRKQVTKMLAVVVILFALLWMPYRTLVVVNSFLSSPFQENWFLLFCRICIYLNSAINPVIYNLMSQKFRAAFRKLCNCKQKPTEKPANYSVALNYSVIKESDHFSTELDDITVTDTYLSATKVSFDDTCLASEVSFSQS
#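 Enhancer read-out: after compound pinning and an initial kinetic agonist-mode read, an EC20 of TRH (10 nM final) was injected and fluo-8 calcium signal (Ex 480/Em 530) followed at 1 s/cycle for 100 cycles in TRHR-expressing cells.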
# TRHR ag – TRH receptor (human) agonism. AID 493084. 0.18% of 360,000 active. TRHR cells, calcium flux fluo-8, FDSS agonist mode. activation, % at 2 µM. P34981; also: 0% is about no effect
#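 Agonist-mode FDSS calcium read (Ex 480/Em 530, 1 s cycles) in 1536-well TRHR cells with fluo-8 dye, after 10-cycle baseline and 23 nL compound addition; TRH at EC20 (10 nM final) added afterwards for the enhancer phase.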
# The depositor's hits bear a star; . = no result shown. Rule as the data show it, unless noted: active = activation above about 30%; inactive = the rest.
SMILES,D1 antag,D1 potentiator,D1 ag,TRHR PAM,TRHR ag
CCCOc1ccc(Oc2ccc(S(=O)(=O)N3CCN(C)CC3)cn2)cc1,-37*,-3,5,-6,0
CCN(CC)c1ccc(NS(=O)(=O)c2cc3[nH]c(=O)c(=O)[nH]c3cc2C)c(C)c1,-38*,-2,1,4,0
CCOC(=O)Cn1nnnc1CN(Cc1ccccc1)Cc1cc2cc(CC)ccc2[nH]c1=O,-39*,-5,2,0,0
COc1ccc(/C(C)=N/Nc2ccc(C(=O)O)cc2)cc1OC,-31*,8,3,0,0
COc1ccccc1CNC(=O)c1ccc(C)c(-n2cnc3cccnc32)c1,-16,-1,-1,6,-1
Cc1nn(-c2ccccc2)c(C)c1/C=N/NC(=O)c1cc(-c2cccs2)[nH]n1,-87*,-13,2,4,1
COc1cccc(Cn2c(=O)n(-c3ccc(C)c(F)c3)c(=O)c3sc4ccccc4c32)c1,6,0,2,4,1
COc1ccc(S(=O)(=O)Nc2ccc3c(c2)N(C(C)=O)CCC3)cc1F,-16,0,8,-4,1
O=C(NCCN1CCCC1)c1ccc(Br)cc1,5,31*,1,9,0
COc1cc2cc(C(=O)N3CCc4ccccc4C3)[nH]c2cc1OC,-33*,-7,-1,1,-1
CN(C(=O)CN1C(=O)NC(C)(c2cccc(Br)c2)C1=O)C1CCCCC1 (configuration not stated),-57*,-3,6,-5,0
CCc1ccc(NC(=O)CN2C(=O)C(c3ccc(C)cc3)=NC23CCCCC3)cc1,-1,-2,6,-6,1
COc1cc(-c2nnc(SCCOc3ccc(C)c(Cl)c3)o2)cc(OC)c1OC,2,2,0,3,0
CCOc1ccc(CCNC(=O)Cn2nc(CC)n3c(cc4sccc43)c2=O)cc1,-5,-2,2,2,0
O=C(COc1ccccc1F)Nc1ccc2nc(SCC(=O)N3CCOCC3)sc2c1,-13,-1,16,-9,0
Cc1cc(NC(=O)CSc2ccc(Cl)cc2)no1,3,-4,3,-3,-5
CCC(C)NC(=O)c1cc2c(=O)[nH]c3ccc(C)cc3c2s1 (configuration not stated),-9,1,2,-2,-1
CCC(=O)Nc1cc(=O)[nH]c2nc(-c3ccc(Cl)cc3)nn12,-16,-10,4,-3,0
COc1ccccc1NC(=O)c1c(NC(=O)COc2ccccc2)sc2c1CCCCC2,4,-2,0,-1,0
CCc1ccc2oc(C(=O)N3CCN(c4ccc(OC)cc4)CC3)cc(=O)c2c1,-41*,-6,6,-1,-1
CC1CCCCN1C(=O)Cn1c(=O)oc2cc(S(=O)(=O)N3CCCC3)ccc21 (configuration not stated),9,-1,7,34*,-2
COc1ccc(-c2nc(-c3cccc(C)c3)no2)cc1OC,-3,5,1,2,0
O=C(Nc1ccc2ncccc2c1)Nc1ccc2ncccc2c1,-36*,-7,1,14,1
CSc1ccc(-c2nc3cccc(C)n3c2Nc2ccc3c(c2)OCO3)cc1,-2,2,-2,-1,-1
Cc1cccc(C(=O)NC2CC3CCCC(C2)N3Cc2ccccc2)c1 (configuration not stated),-30*,-12,1,3,0
SMILES,D1 antag,D1 potentiator,D1 ag,TRHR PAM,TRHR ag
CN(CCOc1ccc(Cl)cc1)CC(O)c1ccccc1 (configuration not stated),-6,-5,33*,-10,-2
CC(C)(C)NC(=O)C(c1ccncc1)N(Cc1cccs1)C(=O)Cn1nnc(-c2ccc(F)cc2)n1 (configuration not stated),-33*,-2,0,-3,1
COc1ccc2nc(-c3ccccc3)cc(OC)c2c1,-60*,-6,1,6,0
CSc1nc(NC(C)(C)C)nc(Oc2ccc(=O)n(C)n2)n1,-34*,-7,2,4,1
CCCCCNC(=O)c1ccc2c(=O)n(CCc3ccccc3)c(=O)[nH]c2c1,8,-1,1,4,0
COc1cccc(CNC(=O)c2ccc(CS(=O)(=O)Cc3ccc(C)cc3)o2)c1,-43*,-2,14,-6,0
O=C(CSc1nnc(CNC(=O)c2ccc(F)cc2)o1)NCCc1ccccc1,15,2,1,-3,0
C=CCNC(=O)COC(=O)c1ccc(Cl)c(S(N)(=O)=O)c1,-37*,-15,3,4,0
O=C(NCCn1cc(SCc2ccc(F)cc2)c2ccccc21)c1cccs1,13,-6,-1,-9,2
Cc1ccc(NC(=O)C2CCN(S(=O)(=O)c3ccc4c(c3)CCCN4C(=O)C3CCC3)CC2)cc1,-48*,-7,1,-4,-1
CCOC(=O)c1ccc(NC(=S)N(CCCN2CCCC(C)C2)Cc2ccco2)cc1 (configuration not stated),-39*,-5,26,-9,2
CCOC(=O)C1(CCOc2ccccc2)CCN(Cc2ccc(O)c(Cl)c2)CC1,-39*,-6,24,-5,0
O=C(Cc1ccc(Cl)cc1Cl)NCc1cccnc1,-41*,-3,0,-4,0
COC(=O)c1ccc(NC(=O)c2c(NCc3ccc(OC)c(OC)c3)sc3c2CCCC3)cc1,3,-9,2,-2,0
O=C1NC(=S)/C(=C\c2ccc(-c3ccccc3Cl)o2)S1,-2,-3,10,-1,3
Cc1ccc(CNC(=O)CN2C(=O)COc3ccc(S(=O)(=O)N4CCCCC4)cc32)o1,6,-4,0,-9,0
Cc1ccc(NC(=O)CSc2nccn2Cc2ccco2)cc1,2,5,7,-2,3
COc1ccc(C)cc1S(=O)(=O)NCCN1CCOCC1,8,-9,5,40*,1
COc1cc(/C=C/c2nc(C#N)c(N3CCCCCC3)o2)cc(OC)c1OC,-13,-3,1,-1,-1
Cc1ccc(Cn2c(C(=O)Nc3ccc(Cl)cc3)cc3sccc32)cc1,-10,-4,11,8,-1
CCOC(=O)c1nn(-c2ccc(F)cc2)c(=O)c2c(N)scc12,-51*,-4,59*,9,0
